# Compound activity from PubChem.
# An excerpt weighted towards active compounds, which were near 3.1% of everything screened.
# pPAFAH inh: pPAFAH enzyme inhibitors, primary screen, biochemical, fluorescence polarization, human; Platelet-activating factor acetylhydrolase (Homo sapiens), Q13093; recombinant pPAFAH, FP-rhodamine probe fluorescence polarization; inhibition, % at 3.39 µM; 330,000 tested, 1.5% active;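 active means inhibition above the mean inhibition across the screen plus 3 SD, cut at about 25% in these data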;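 further: inhibitors block binding of the rhodamine activity-based probe so polarization drops; 0% = enzyme with DMSO and 100% = wells lacking pPAFAH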
# eLon inh: inhibitors of E. coli Lon protease, primary screen, biochemical, fluorescence polarization | P0A9M0 | purified E. coli Lon protease | inhibition, % at 7.94 µM | 360,000 tested, 0.42% active; in the data active means inhibition above about 13%, passing the limit was not always enough;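 further: 0% = enzyme with probe and DMSO and 100% = no enzyme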
# PAFAH1B2 FP inh: PAFAH1B2 enzyme inhibitors, primary screen, biochemical, fluorescence polarization, human; recombinant PAFAH1B2, FP-rhodamine activity probe; inhibition, % at 3.39 µM; 340,000 tested, 1.2% active; AID 492953, 2010;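 active means inhibition above the mean of all tested compounds plus 3 SD, cut at about 24% in these data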;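 further: 0% = enzyme with DMSO and 100% = wells lacking PAFAH1B2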
# Target sequence (P68402 whole entry, looked up): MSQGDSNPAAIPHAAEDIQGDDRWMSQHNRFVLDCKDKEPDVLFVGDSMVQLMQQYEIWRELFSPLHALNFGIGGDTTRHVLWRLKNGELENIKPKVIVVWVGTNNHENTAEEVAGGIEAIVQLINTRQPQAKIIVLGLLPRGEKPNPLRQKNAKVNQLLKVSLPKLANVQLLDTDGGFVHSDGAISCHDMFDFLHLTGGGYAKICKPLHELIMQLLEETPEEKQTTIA
# Rin1 Abl inh: inhibitors of Rin1-Abl protein binding, primary screen, biochemical, TR-FRET; Tyrosine-protein kinase ABL1 (Homo sapiens) + Ras and Rab interactor 1 (Homo sapiens), …; inhibition, % at 7.35 µM; 360,000 tested, 0.4% active; in the data active means inhibition above about 5%, passing the limit was not always enough
# PAFAH1B3 inh: PAFAH1B3 enzyme inhibitors, primary screen, biochemical, fluorescence polarization, human; Platelet-activating factor acetylhydrolase IB subunit alpha1 (Homo sapiens), Q15102; recombinant PAFAH1B3, FP-rhodamine probe; inhibition, % at 3.39 µM; 340,000 tested, 0.28% active;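 active means inhibition above the screen-wide average of all tested compounds plus 3 SD, cut at about 25% in these data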;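 further: 0% = enzyme with DMSO only and 100% = wells lacking PAFAH1B3 protein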
# Target sequence (Q15102 whole entry, looked up): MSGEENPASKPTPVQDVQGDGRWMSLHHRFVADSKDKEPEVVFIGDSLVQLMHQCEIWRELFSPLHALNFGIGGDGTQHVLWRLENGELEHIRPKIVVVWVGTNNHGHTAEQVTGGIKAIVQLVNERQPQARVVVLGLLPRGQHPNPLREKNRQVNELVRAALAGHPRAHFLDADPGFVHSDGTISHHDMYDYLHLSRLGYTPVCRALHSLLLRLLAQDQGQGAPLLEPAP
# PAFAH2 inh: PAFAH2 enzyme inhibitors, primary screen, biochemical, fluorescence polarization, human; Platelet-activating factor acetylhydrolase 2, cytoplasmic (Homo sapiens), Q99487; recombinant PAFAH2, FP-rhodamine activity probe; inhibition, % at 3.39 µM; 340,000 tested, 0.99% active; AID 492956, 2010;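 active means inhibition above the mean over all tested compounds plus 3 SD, cut at about 30% in these data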;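 further: inhibitors block probe labeling of enzyme so polarization drops; 0% = enzyme with DMSO and 100% = wells lacking PAFAH2 protein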
# eLon confirm: E. coli Lon protease inhibitor retest, confirmation, biochemical, fluorescence polarization. 1,400 tested, 31% active. shares compounds with eLon inh. inhibition, % at 7.94 µM. purified E. coli Lon; in the data active means inhibition above about 16%;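 further: 0% = enzyme with probe and DMSO and 100% = no enzyme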
# Active calls of the source: *; · = not tested or not shown; + = active, no number.
SMILES,pPAFAH inh,eLon inh,PAFAH1B2 FP inh,Rin1 Abl inh,PAFAH1B3 inh,PAFAH2 inh,eLon confirm
CN(CC(=O)Nc1ccc(Cl)c(C(F)(F)F)c1)C(=O)c1cc(=O)c2ccccc2o1,2,14,9,2,0,5,·
Cc1ccccc1C(=O)NC(C)C1CC2CCC1C2 (configuration not stated),5,1,16,3,5,-7,·
COCCN1CN(S(=O)(=O)c2ccccc2)c2nc3ccccc3nc21,7,26*,6,-1,11,15,-22
O=C(OC1CCOC1=O)c1ccc(S(=O)(=O)N2CCCCCC2)cc1 (configuration not stated),6,6,1,2,-10,-5,·
COC(=O)c1ccc(OC(=O)c2cccnc2SC)cc1,-7,88*,4,0,10,2,-16
O=C(/C=C/c1ccccc1)C1C(=O)c2ccccc2C1=O,-6,-6,3,-2,-4,-2,·
O=C(NCCCN1CCCC1=O)c1ccc2c(=O)n(Cc3ccco3)c(=S)[nH]c2c1,5,18*,7,1,-2,-1,8
Cc1cc(C)cc(C(=O)Nc2ccncc2)c1,0,19*,2,-2,8,-1,-5
COc1cc(/C=C/C(=O)NC(C)C2CC3CCC2C3)cc(OC)c1OC (configuration not stated),9,-3,17,0,9,7,·
Cc1cc[n+](-c2[nH]c(=O)sc2/C=N/N=C(\[O-])c2ccccc2)cc1C,·,68*,8,-3,8,10,125*
CCN(C(=O)CSc1ccccn1)C1CCCCC1,1,-10,11,3,2,2,·
CC(C)N1CC=C2C(C#N)=C(N)C(C#N)(C#N)C(c3ccccc3)C2C1 (configuration not stated),8,53*,7,-6,2,0,20*
C/C(=N\NC(=O)c1ccncc1)c1cccc(NC(=O)c2ccc(Cl)s2)c1,·,2,1,3,-1,0,·
CCOc1ccc(C2C=C(c3ccc(C)cc3)Nc3nnnn32)cc1 (configuration not stated),7,24*,-2,1,-10,-4,-2
O=C1C=C(NNC(=O)c2ccncc2)CC(c2ccccc2)C1 (configuration not stated),13,68*,2,3,13,-1,-59
Cc1ccc(NC(=S)NCc2ccc(Cl)cc2)c(C)c1,1,17*,2,-4,6,5,-47
Cc1cc(C)c(Cn2c(=O)n(CCCC(=O)NCc3ccco3)c(=O)c3ccccc32)c(C)c1,4,18*,-3,0,-10,-2,-7
O=Cc1c(N2CCN(CCO)CC2)nc2ccccn2c1=O,3,41*,8,-3,1,-10,-5
COc1ccc(NC(=O)Nc2ccc(OCc3ccccc3)cc2)cn1,·,25*,2,-3,0,-12,25*
COc1ccc([N+](=O)[O-])cc1NC(=O)C(C)c1ccccc1 (configuration not stated),5,22*,7,1,11,3,-1
O=C(CN1c2ccccc2Sc2ccccc21)N/N=C/c1ccc(Cl)cc1Cl,1,5,-4,-1,13,4,·
O=C(NNC(=O)c1ccc(Br)s1)c1ccc(F)c(S(=O)(=O)N2CCOCC2)c1,-4,-2,1,5,4,3,·
O=C1C(=O)C(Cl)=C(Cl)C(Cl)=C1Cl,·,40*,·,7,·,·,51*
COc1ccc(CNS(=O)(=O)c2ccc3c(c2)CCN3C(=O)C2CCC2)cc1,1,10,4,8,1,4,·
COc1ccccc1C(=O)NCCC(=O)N1CCN(C(C)=O)CC1,3,-1,-2,3,8,-1,·
SMILES,pPAFAH inh,eLon inh,PAFAH1B2 FP inh,Rin1 Abl inh,PAFAH1B3 inh,PAFAH2 inh,eLon confirm
CC1(C(=O)Nc2ccc3c(c2)OCO3)CCN1C(=O)CC1CC1 (configuration not stated),·,1,·,1,·,·,·
O=C(O)/C=C\C(=O)NC1CCCCC1,-2,28*,-1,4,4,9,8
CCCOC(=O)C1C2C=CC(C2)C1C(=O)OCC(=O)c1ccccc1 (configuration not stated),4,25*,-1,2,0,-2,87*
O=C(C=Cc1ccccc1)c1cccs1,·,-11,6,-1,12,-1,·
COc1ccc2nc(N3CCC(C)CC3)c(C#N)cc2c1,2,15*,0,-2,17,1,23*
O=C(Cc1sc(-c2ccccc2)nc1-c1ccccc1)Nc1ccccc1,-4,16*,2,1,5,-17,9
CCC(=O)Nc1ccccc1C(=O)C(=O)Nc1ccccc1,-2,6,-1,2,2,12,·
CC12CCC(C(=O)Nc3ccc(Br)cn3)(OC1=O)C2(C)C (configuration not stated),1,-6,·,-1,·,·,·
COc1ccc(S(=O)(=O)N(C)C[C@@H]2Oc3ccc(NS(C)(=O)=O)cc3C(=O)N([C@@H](C)CO)C[C@H]2C)cc1,2,4,3,3,4,11,·
O=C(c1cc(COc2cccc(C(F)(F)F)c2)on1)N1C[C@@H]2CCC[C@H]1C2,7,-8,-1,5,4,-1,·
O=C(CN1C(=O)c2ccccc2C1=O)Nc1cccc2cccnc12,2,-14,-2,1,3,-2,·
Cc1nc(CC(=O)N2CCN(c3cccc(C)c3C)CC2)cs1,2,24*,5,-4,6,0,2
Clc1ccc(N=C2SCC3CCCCN23)cc1 (configuration not stated),1,1,1,2,-4,5,·
CC(C)(C)OC(=O)C[C@@H]1C/C=C\C[C@H](CC(=O)NCCO)C(=O)N2CCC[C@H]2COC1=O,-2,111*,-3,4,1,-4,-7
Cc1csc(NC(=O)CCC(=O)N(CC(=O)NC2CCCCC2)c2ccccc2)n1,1,-9,0,-1,-7,-6,·
O=C(Nc1cc(Cl)ccc1F)C1=COCCO1,-8,3,1,-3,8,7,·
CC1CC(C)CN(C2CCCCC2NS(=O)(=O)c2ccc(Cl)cc2)C1 (configuration not stated),2,-2,-1,0,8,5,·
